KB-V1 cytotox = kills drug-selected multidrug resistant KB-V1 cells. KB-V1 MDR cells viability, CellTiter-Glo, 72 h. Potency, µM (doses to about 46.1 µM), usual class: cytotoxic. actives 3.4% (n = 400,000); also: % is scaled to controls: 0 for no effect and ±100 for the full control effect; nearly all actives have a fitted effect of over 60% in size
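Cytotoxicity toward P-gp-expressing KB-V1 cells was determined as loss of CellTiter-Glo luminescence after 72 h at 37 degrees C. Compounds were tested in quantitative HTS format across a concentration range, with curves fitted to normalized data.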
SW480 rerep = inducers of DNA re-replication in SW480 colon cancer cells; SW480 DNA re-replication, Hoechst DNA content imaging, 48 h; Potency, µM (titrated, usually from 46.1 µM), for inactives: at the top dose re-replication activation, usual class: activators; actives 1.8% (n = 340,000); AID 624297; also: % of control where 0% means no effect; nearly all actives have a fitted effect of over 55% in size
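250 cells/well; 23 nL cpd via pin tool; 48 hr, 37 C, 5% CO2; Hoechst 40 min; imager read of total nuclear intensity, ex 405/em 500-530 nm.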
KB-3-1 tox = kills parental KB-3-1 adenocarcinoma cells | actives 1.4% (n = 400,000) | Potency, µM (highest dose often 46.1 µM), usual class: cytotoxic | KB-3-1 viability, CellTiter-Glo ATP luminescence, 72 h | AID 1347075; also: % is scaled to controls: 0 for no effect and ±100 for the full control effect; nearly all actives have a fitted effect of over 60% in size
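KB-3-1 parental drug-naive adenocarcinoma cells in DMEM/10% FBS, incubated 72 h at 37 C with pin-transferred compounds across a concentration series. Viability by CellTiter-Glo luminescence; concentration-response curves fitted after normalization.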
MCF10A rerep = induces DNA re-replication in MCF 10a normal breast cells; Potency, µM (titrated, usually from 46.1 µM), without a hit: at the top dose activity, positive = re-replication, actives largely listed as activators; MCF 10A DNA re-replication, Hoechst nuclear intensity, 48 h; actives 2.9% (n = 350,000); also: % of control where 0% means no effect; nearly all actives have a fitted effect of over 50% in size
HT1080 IDH1KD tx = kills HT-1080 cells with IDH1 knockdown; HT-1080 IDH1 knockdown viability, ATP luminescence, 48 h; actives 2% (n = 360,000); Potency, µM (doses to about 46.1 µM), without a hit: at the highest dose activity, negative = toxicity, usual class: cytotoxic;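 also: 0% = DMSO wells and -100% = cell-free medium wells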
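Knockdown cells (IDH1KD HT-1080) received compounds 2 h after plating at 750 cells/well and were kept 48 h at 37 °C in 5% FBS RPMI. A CellTiter-Glo luminescence read gave % activity for curve fitting.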
HT1080-NT tox = kills 2HG-producing HT-1080-NT fibrosarcoma cells; AID 686970; Potency, µM (doses to about 46.1 µM), for the others: top-dose activity, negative = less viability, actives largely listed as cytotoxic; actives 1.6% (n = 360,000); HT-1080-NT fibrosarcoma viability, CellTiter-Glo ATP luminescence, 48 h;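 also: NT is the 2HG producing partner of a matched IDH1 knockdown line; 0% = DMSO-treated cells and -100% = media-only wells without cells; nearly all actives have a fitted effect of over 55% in size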
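Toxicity toward the 2HG-producing NT line was scored as %Activity, normalised to DMSO and no-cell wells, from CellTiter-Glo luminescence after 48 hours' treatment.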
Numbers without * were called inactive; i = inactive; ? = inconclusive; · = not tested or not shown. This is a sample that favours compounds with a hit; in the whole collection about 8% have one here. Calls follow the shape of the dose curve; as a rule, active = well fitted curve in the direction sought with a large enough effect; inconclusive = small, poorly fitted or top-dose-only effect, or another doubt; inactive = no such curve, though single readings can be large; an effect the other way counts as inactive or inconclusive. Potency is read from the fitted curve at half-maximal effect.

SMILES	KB-V1 cytotox	SW480 rerep	KB-3-1 tox	MCF10A rerep	HT1080 IDH1KD tx	HT1080-NT tox
CC1CCCN(S(=O)(=O)c2ccc3c(c2)c(=O)nc2ccc(Cl)cn23)C1 (stereo unspecified)	i	?	i	4.61µM*	3.1%	4.8%
Cc1nc2ccc(Cl)cn2c1[N+](=O)[O-]	i	·	i	·	1.8%	1.0%
CCc1cccc2c(C(=O)CCl)c[nH]c12	i	?	i	23.1µM*	14.6µM*	?
COc1cc2c(cc1OC)C(C)N(C(=O)c1ccc(C)o1)CC2 (stereo unspecified)	16.4µM*	?	?	20.1%	?	?
CCC(=O)N1CCc2cc(Br)cc(S(=O)(=O)N3CCC(C(=O)NCCCOC(C)C)CC3)c21	i	?	i	?	1.8%	-8.6%
CC(=O)c1ccc(NC(=O)Nc2ncn(Cc3cccc(C)c3)n2)cc1	16.4µM*	-2.7%	i	-1.7%	16.1%	-1.8%
COC(=O)c1sc2nc(C)cc(C)c2c1N	i	2.4%	i	9.2%	-0.3%	3.0%
O=c1c2cc([N+](=O)[O-])cc([N+](=O)[O-])c2[nH]n1-c1ccccc1	0.82µM*	-1.6%	?	?	-27.0%	-24.7%
CCc1ccc(C2Sc3ccccc3NC3=C2C(=O)c2ccccc23)cc1 (stereo unspecified)	?	·	i	·	·	·
Cc1ccc(Sc2ncccc2C(=O)N(C)Cc2cccs2)c(C)c1	?	-1.1%	i	13.4%	-5.2%	-12.2%
CCn1c(SCc2cccc(C)c2)nnc1-c1ccc(C)cc1	i	-0.5%	i	27.5%	-5.3%	-2.3%
Cc1ccc2nc(N3CCN(C(=O)c4ccccc4F)CC3)c(C#N)cc2c1	i	26.5%	i	11.6µM*	2.9%	10.8%
O=C(c1ccc(S(=O)(=O)N2CCOCC2)cc1)N1CCCc2ccccc21	i	-7.2%	i	1.6%	-9.7%	-3.6%
CCN1CCCC1CNS(=O)(=O)c1ccc(C(=O)Nc2ccccc2)cc1 (stereo unspecified)	i	-8.0%	i	-0.8%	-0.4%	-1.9%
CCCCOCC(O)Cn1c(C)nc2ccccc21 (stereo unspecified)	?	-1.1%	i	2.2%	-3.5%	12.9%
CCc1ccc(NC(=O)c2ccc3c(=O)n4c(nc3c2)CCCCC4)cc1	i	16.4%	?	14.6%	-0.4%	-0.8%
Cc1noc(C)c1CSCC(=O)Nc1cc(C(F)(F)F)ccc1N1CCOCC1	3.66µM*	0.0%	i	-3.0%	-1.0%	-3.1%
O=S(=O)(Nc1ccccc1OC(F)F)c1ccc(S(=O)(=O)N2CCCC2)cc1	18.4µM*	-7.6%	i	7.0%	-1.6%	-2.0%
Cc1cc(C)cc(OCC(=O)OCC(=O)N(C)CC(=O)Nc2ccc(F)cc2)c1	i	-1.1%	i	1.7%	-19.1%	4.1%
[O-][n+]1c2ccccc2cc2ccccc21	i	18.4µM*	i	18.4µM*	-0.9%	-2.1%
CN(C)C1=NC[C@H](Cc2ccccc2)N1CCCC1CCCC1	i	?	i	1.3%	?	20.6µM*
Cc1ccc(-n2nnnc2SCC(=O)Nc2sccc2C#N)cc1	18.4µM*	?	i	-38.8%	-10.4%	-5.8%
O=S(=O)(c1ccc2ccccc2c1)N1CCN(S(=O)(=O)c2c(F)cccc2F)CC1	i	-13.8%	?	12.4%	·	·
COc1ccccc1C(=O)NC(CCSC)C(=O)NCC(c1ccco1)N(C)C (stereo unspecified)	18.4µM*	4.0%	i	-0.4%	-1.3%	-0.7%
CCOc1ccc(NC(=O)CSc2ncc(-c3ccc(F)cc3)n2Cc2ccco2)cc1	i	?	i	?	-29.7%	-24.6%
SMILES	KB-V1 cytotox	SW480 rerep	KB-3-1 tox	MCF10A rerep	HT1080 IDH1KD tx	HT1080-NT tox
O=C(CCCOc1ccccc1)N1CCCCC1	i	2.7%	i	18.8%	-2.0%	-1.8%
Cc1cc(C)c2nc(NNC(=O)c3ccc(S(=O)(=O)N4CCCCC4)cc3)sc2c1	i	?	?	?	?	?
Cc1cccc2c3c([nH]c12)C(=O)CC(C)(C)S3	i	1.2%	i	3.7%	-21.6%	-23.1%
Cc1nc2ccc(NC(=O)Cc3ccc4c(c3)OCCO4)cc2s1	14.6µM*	-52.6%	i	8.8%	-6.1%	4.5%
CCc1nnc(NC(=O)CSc2nc(C)cc(C)c2C#N)s1	i	19.6%	i	?	1.8%	1.7%
CC1(C)CCCN(Cc2c(O)ccc3c(=O)c(-c4nc5ccccc5s4)c(N)oc23)C1	?	-8.9%	?	23.1µM*	-4.9%	?
COc1cccc(NC(=O)COC(=O)c2ccccc2C(=O)N(C)c2ccccc2)c1	23.1µM*	-1.9%	i	5.6%	-11.9%	0.4%
COc1ccc(C(=O)/C=C/C(=O)N(Cc2ccccc2)C(C(=O)NC2CCCCC2)c2ccncc2)c(O)c1 (stereo unspecified)	0.92µM*	19.3%	i	1.5%	-7.7%	-3.9%
COC(=O)C(=Cc1ccc(OCc2ccc([N+](=O)[O-])cc2)c(OC)c1)C(=O)OC	?	25.5%	i	1.46µM*	?	?
Cn1c(/C=C/c2ccc(Cl)cc2)c([N+](=O)[O-])c(=O)n(C)c1=O	i	17.8%	?	7.31µM*	?	?
Cc1ccccc1N1CCN(C(=S)c2ccc([N+](=O)[O-])cc2)CC1	16.4µM*	-0.8%	i	8.5%	0.2%	-6.1%
